From PubChem BioAssay
PK Bst = pyruvate kinase (B. stearothermophilus) modulation | Potency, µM | hit rate 1.2% among 51,000 | purified pyruvate kinase, luminescence ATP production; ribose 5-phosphate activator present at AC10 | AID 361; in the data active = potency below about 11 µM; inconclusive = mostly about 12 µM to 25 µM;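 the screen sought inhibitors and activators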;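 also: scaled between full activation by ribose 5 phosphate and full inhibition by luteolin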
GBA mod = human lysosomal glucosylceramidase modulation. P04062. purified enzyme, resorufin glucoside fluorescence (screen aimed at inhibitors), 20 min. Potency, µM. hit rate 1.1% among 48,000. AID 360; in the data active = potency below about 15 µM; inconclusive = mostly about 16 µM to 33 µM;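 also: the screen sought inhibitors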
Target sequence (P04062 whole entry, looked up): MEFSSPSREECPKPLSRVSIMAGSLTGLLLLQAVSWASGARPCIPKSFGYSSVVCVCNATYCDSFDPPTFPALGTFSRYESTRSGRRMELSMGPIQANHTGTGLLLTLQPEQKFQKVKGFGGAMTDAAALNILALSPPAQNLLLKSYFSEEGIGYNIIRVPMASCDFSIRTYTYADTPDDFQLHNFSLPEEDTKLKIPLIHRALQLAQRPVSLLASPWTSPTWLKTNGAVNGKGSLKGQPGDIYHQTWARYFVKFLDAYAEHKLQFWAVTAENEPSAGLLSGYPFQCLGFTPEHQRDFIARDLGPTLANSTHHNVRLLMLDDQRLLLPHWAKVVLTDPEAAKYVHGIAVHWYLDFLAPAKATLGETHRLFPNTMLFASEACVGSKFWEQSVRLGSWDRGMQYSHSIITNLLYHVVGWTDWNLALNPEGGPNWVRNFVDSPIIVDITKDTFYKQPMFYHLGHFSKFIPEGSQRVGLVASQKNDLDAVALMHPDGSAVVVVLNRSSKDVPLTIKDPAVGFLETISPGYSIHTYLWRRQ
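Compounds titrated against 0.2 nM normal enzyme, 30 uM resorufin beta-D-glucopyranoside substrate, citrate/phosphate buffer with taurocholate and tween-20, pH 5.9. Reaction ran 20 min at room temperature; fluorescence (Ex 548/Em 600) gave AC50.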
Luciferase inh = firefly luciferase inhibition; hit rate 2.2% among 72,000; AID 411; purified firefly luciferase, luminescence, 8 min; P08659; Potency, µM (series often up to 57.1 µM), without a hit: top-dose activity change, negative = inhibition, most hits filed as inhibitors; active = well fitted inhibition curve with a large enough effect; inconclusive = small, poorly fitted or top-dose-only effect; also: % is scaled to controls: 0 for no effect and ±100 for the full control effect; nearly all actives have a fitted effect of over 40% in size
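Here, luciferase activity is measured as luminescence following an 8 min room-temperature reaction at 10 uM ATP, pH 7.2. Every library sample is titrated.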
Starred values were filed as active, the others as inactive; i = inactive; u = inconclusive; x = not tested or not shown; ! = not active in a repeat; [ ] = remark or other dose. A selection: hits, their analogues and other compounds. The true share with any hit is near 3.4%. Potency is read from the fitted curve at half-maximal effect.

SMILES	PK Bst	GBA mod	Luciferase inh
O=C(Nc1ccc(N2CCOCC2)c(Cl)c1)c1ccco1	i	>77	13µM*
COc1ccc(CNc2ncncc2-c2cccc(NS(C)(=O)=O)c2)c(OC)c1	x	x	-1%[2.29 µM]
N#Cc1cc2c(nc1SCC(=O)Nc1nccs1)CCCCC2	x	x	-7%
CSc1ccc(NC(=O)[C@H]2CCCC[C@@H]2C(=O)O)cc1	x	x	1%[11.4 µM]
CCN1CCN(c2ccc(NC(=O)COc3ccccc3Cl)cc2)CC1	>57	15*	-4%
C=CCNc1nc(N2CCCCC2)c(C#N)c2c1CN(Cc1ccccc1)CC2	>26	x	1%[25.5 µM]
O=C(N/N=C1/C[C@@H](O)[C@@H](O)[C@@H]2[C@@H]3C(=O)N(c4cccc(Oc5ccccc5)c4)C(=O)[C@H]3CC[C@H]12)OCc1ccccc1	x	x	0%[11.4 µM]
Cc1cc2nn(-c3ccccc3)nc2cc1NC(=O)c1cccs1	2.3*	>77	16µM*
Cc1ccc(-c2nc3nc4ccccc4nc3n2Cc2ccco2)cc1	i	>77	10µM*
C/C(CCC(=O)OC[C@@H]1O[C@H](C#Cc2ccccc2)C=C[C@@H]1Oc1ccc(C)cc1)=N/O[C@@H](C)CN1CCCc2nc(C)c(C)cc21	x	x	2%[11.4 µM]
COc1ccc(C(=O)CN2C(=O)c3ccccc3C2=O)c(OC)c1C	>57	i	-1%
O=C(NC1CCCCC1)C1CCN(S(=O)(=O)N2CCCCCC2)CC1	>57	>77	0%
O=C(CN1C(=O)c2cccc3cccc1c23)NCC1CCCO1 (configuration not stated)	u	>77	1%
CCc1nc2sc3c(c2c(=O)n1N)CCC3	>57	>77	3%
NC(N)=NCCSSCCN=C(N)N	x	x	0%
C=CC[C@@H]1C=C[C@@H](O/N=C\C[C@@H]2C=C[C@H](OC(C)=O)[C@H](COC(C)=O)O2)[C@@H](CO)O1	x	x	1%[11.4 µM]
CCCCCCCCCC[Si](C)(C)CCC(=O)N[C@@H](Cc1ccc(C)cc1)c1ccccc1	x	x	-2%
CN(C)S(=O)(=O)c1ccc(C(=O)Nc2ccccc2C(=O)O)cc1	>11	>77	u
CC(C)N1CC=C2C(C#N)=C(N)C(C#N)(C#N)C(c3ccccc3)C2C1 (configuration not stated)	>11	x	-1%[25.5 µM]
Brc1ccc(-c2nc3ccccc3s2)s1	u	x	16µM*
CCN(CC)c1ccc(C(=O)Nc2cccc(F)c2)cc1	x	x	10µM*
COc1cc(C(=O)Nc2nc(-c3cccs3)cs2)cc(OC)c1OC	i	>77	0%
COc1ccccc1-c1nc(NC2CC2)c2ccccc2n1	x	x	1%[2.29 µM]
C=CCNc1nc(N2CCCC2)nc2ccccc12	x	11*	-1%
Cc1cc(C)nc(N2CCC(C(=O)O)CC2)n1	>57	>77	1%
SMILES	PK Bst	GBA mod	Luciferase inh
CCOc1ccc(NC(=O)c2cccc3c2C(=O)N(Cc2cccnc2)C3)cc1	4.2*	>77	4µM*
CCc1nnc(NC(=O)c2ccc(COc3ccccc3)o2)s1	>57	i	2%
c1ccc(-c2nc3ccccc3c3nncn23)cc1	x	>77	0%
CC(C(=O)NCc1ccc2c(c1)OCO2)N1c2cccc3cccc(c23)S1(=O)=O (configuration not stated)	0.94*	>77	-1%
COc1cccc(Cn2c(=O)c(-c3ccc(Cl)cc3)nc3cnc(N4CCNCC4)nc32)c1	x	x	-1%[11.4 µM]
CC(C)C(=O)N[C@H]1CCCN1C(=O)/C=C\c1ccccc1	x	x	1%[11.4 µM]
O=S(=O)(O)[C@@H](c1ccccc1)[C@@H](O)c1ccccc1	x	x	1%[11.4 µM]
CC1(C)O[C@@H]2O[C@H]([C@@H]3COC(C)(C)O3)[C@H](N)[C@H]2O1	x	x	2%[11.4 µM]
CCc1nnc(NC(=O)C2CCN(S(=O)(=O)Cc3ccccc3)CC2)s1	>57	4.3*	2%
O=C(CSc1nnc2ccccn12)c1ccc2c(c1)OCCO2	x	x	16µM*
CCOC(=O)c1ccccc1NC(=O)CSc1ncc(C(=O)OCC)c(N)n1	>57	>77	6%
CCOc1ccc(S(=O)(=O)N2CCc3ccccc3C2)cc1	>57	>77	-1%
Cc1ccc2[nH]c3nc(CCCn4ccnc4-c4ccccc4)nnc3c2c1	x	x	2%[11.4 µM]
COc1cccc(-c2ccc3ncnc(NCc4ccc(OC)cc4OC)c3c2)c1	x	x	-1%[2.29 µM]
CC1=CC(=O)CC(C)(C)[C@]1(O)/C=C\C(C)=C\C(=O)O	x	x	0%[11.4 µM]
C[C@](O)(c1ccccc1)c1nccc2ccccc12	x	x	0%[11.4 µM]
COc1ccc(-c2cc(C(=O)NCCN3CCOCC3)c3ccccc3n2)cc1	i	x	u
COc1cc(NC(=O)CN2c3cccc4cccc(c34)S2(=O)=O)cc(OC)c1OC	0.81*	>77	7%
CNC(=O)c1cc2c(cn1)[nH]c1ccccc12	x	x	25µM*!
O=C(Cn1cnc2c(cnn2-c2ccccc2)c1=O)N1CCCc2ccccc21	>57	>77	-1%
C(=N\n1cnnc1)/c1cn(-c2cccs2)nc1-c1ccccc1	u	x	25µM*
Nc1nc(Cl)nc2c1ncn2[C@@H]1O[C@@H](CO)[C@@H](O)[C@H]1O	x	x	0%
Cc1ccc(-n2nc(C)c(C3C(C#N)=C(N)OC4=C3C(=O)CC(C)(C)C4)c2Cl)cc1 (configuration not stated)	>57	4.8*	0%
CC(=O)Nc1ccc(S(=O)(=O)N2CCN(c3cccc(C)c3C)CC2)cc1	x	x	3%
CC(=O)Nc1cccc(-c2nnc(-c3ccccc3)o2)c1	u	14*	u
SMILES	PK Bst	GBA mod	Luciferase inh
COc1cc2c(C#N)c(N3CCOCC3)nc(N)c2c(N)n1	x	>77	u
CC(C)c1ccc(NC(=O)C2CC(=O)N=C(N)S2)cc1 (configuration not stated)	>57	3.8*	-1%
CCC(=O)[C@@H](c1ccccc1)c1ccccn1	x	x	1%[11.4 µM]
O=c1c(-c2ccc(Cl)cc2)nc2cncnc2n1Cc1ccccc1Cl	x	x	1%[11.4 µM]
Cc1cc(C(=O)CN2C(=O)NC(c3ccccc3)(c3ccccc3)C2=O)c(C)n1Cc1ccco1	>57	>77	-2%
CC(=O)c1sc(Nc2nc3ccc(F)cc3s2)nc1C	u	>77	16µM*
Nn1c(Nc2ccccc2)nc2sc3c(c2c1=O)CCC3	x	x	20µM*
Cc1nc2cc(CO)ccc2s1	>57	>77	-35%
Cc1cc(NCCN2CCOCC2)n2ncc(-c3ccccc3)c2n1	x	x	20µM*
O=C(Nc1nnc(C(F)(F)F)s1)c1cccnc1	>57	x	-13%
Cn1cc(C2=C(c3ccc(Cl)cc3Cl)C(=O)NC2=O)c2ccccc21	x	x	-5%
Cc1nc2cnc(N(C)C)nc2n(C[C@H]2CCCO2)c1=O	x	x	2%[11.4 µM]
Cc1ccc(NCN2C(=O)C3C4C=CC(C4)C3C2=O)cc1 (configuration not stated)	x	x	-1%
O=C(CN1CCN(S(=O)(=O)c2ccc(Cl)cc2)CC1)Nc1ccc2c(c1)OCCO2	i	>77	8%
CS(=O)(=O)N(CC(=O)O)Cc1ccccc1	x	x	1%[11.4 µM]
CN(C)c1cccc(C(=O)Nc2cccc(F)c2)c1	x	>77	16µM*
COc1ccc(CCNc2oc(Cc3cccc4ccccc34)nc2C#N)cc1OC	9.9*	>77	2%
